Assay results published in PubChem BioAssay AID1159580 (chemical genetic matrix, 2015).
Screen size: about 5,500 compounds; about 2,000 (36%) were called active. Roughly 18% stayed inconclusive and do not appear here. Rule as the data show it: active = normalized growth mostly below about 0.91 (no sharp cut-off); inconclusive = no clear call, values can overlap the other calls; inactive = mostly above about 0.92. The list shows a part of the results.

Test: chemical genetic growth profiling, strain panel (AID 1159580);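 also: tested at 20 µM; growth read once vehicle control cultures reached saturation at 30 °C; 1 = growth at the plate median or of vehicle wells; lower values mean less growth of the strain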
Details: growth OD

Measured: normalized growth

CC(CN(C)C)CN1c2ccccc2Sc2ccccc21 (configuration not stated)
active: S. cerevisiae deletion strains, locus YLR039C, strain RIC1, stronger effect = lower value 1.34 [resistant] | S. cerevisiae deletion strains, locus YLR262C, strain YPT6, stronger effect = lower value 1.44 [resistant]
inactive: S. cerevisiae deletion strains, locus YJR075W, strain HOC1, stronger effect = lower value 0.986 | S. cerevisiae deletion strains, locus YKL009W, strain mrt4, stronger effect = lower value 0.99 | S. cerevisiae deletion strains, locus YKL068W, stronger effect = lower value 0.981 | S. cerevisiae deletion strains, locus YKL085W, strain MDH1 (second series), stronger effect = lower value 1.01 | S. cerevisiae deletion strains, locus YKL085W, strain MDH1, stronger effect = lower value 1.01 | S. cerevisiae deletion strains, locus YKL160W, strain elf1, stronger effect = lower value 1.01 | S. cerevisiae deletion strains, locus YKL190W, strain CNB1, stronger effect = lower value 0.999 | S. cerevisiae deletion strains, locus YKR001C, strain vps1, stronger effect = lower value 0.991 | S. cerevisiae deletion strains, locus YKR026C, strain gcn3, stronger effect = lower value 1.02 | S. cerevisiae deletion strains, locus YKR091W, strain srl3, stronger effect = lower value 1.02 | S. cerevisiae deletion strains, locus YLL001W, strain dnm1, stronger effect = lower value 1.02 | S. cerevisiae deletion strains, locus YLL026W, stronger effect = lower value 1.02 | S. cerevisiae deletion strains, locus YLL041C, strain sdh2, stronger effect = lower value 1.01 | S. cerevisiae deletion strains, locus YLR027C, strain aat2, stronger effect = lower value 1.02 | S. cerevisiae deletion strains, locus YLR058C, strain SHM2, stronger effect = lower value 0.985 | S. cerevisiae deletion strains, locus YLR102C, strain apc9, stronger effect = lower value 0.993 | S. cerevisiae deletion strains, locus YLR113W, strain HOG1, stronger effect = lower value 0.988 | S. cerevisiae deletion strains, locus YLR221C, strain rsa3, stronger effect = lower value 1.02 | S. cerevisiae deletion strains, locus YLR258W, strain gsy2, stronger effect = lower value 1.02 | S. cerevisiae deletion strains, locus YLR262C, strain YPT6 (second series), stronger effect = lower value 1.1 | S. cerevisiae deletion strains, locus YLR268W, strain sec22, stronger effect = lower value 0.918 | S. cerevisiae deletion strains, locus YLR320W, strain mms22, stronger effect = lower value 1.01 | S. cerevisiae deletion strains, locus YLR330W, strain CHS5, stronger effect = lower value 0.999 | S. cerevisiae deletion strains, locus YLR342W, strain FKS1 (second series), stronger effect = lower value 0.888 | S. cerevisiae deletion strains, locus YLR342W, strain FKS1, stronger effect = lower value 1.03 | S. cerevisiae deletion strains, locus YLR357W, strain rsc2, stronger effect = lower value 1.04 | S. cerevisiae deletion strains, locus YLR370C, strain arc18, stronger effect = lower value 1.02 | S. cerevisiae deletion strains, locus YLR371W, strain rom2, stronger effect = lower value 0.994 | S. cerevisiae deletion strains, locus YLR384C, strain iki3, stronger effect = lower value 1.02 | S. cerevisiae deletion strains, locus YLR418C, strain cdc73, stronger effect = lower value 0.874 | S. cerevisiae deletion strains, locus YML016C, strain PPZ1, stronger effect = lower value 0.992 | S. cerevisiae deletion strains, locus YML032C, strain rad52, stronger effect = lower value 0.968 | S. cerevisiae deletion strains, locus YML120C, strain ndi1, stronger effect = lower value 0.998 | S. cerevisiae deletion strains, locus YML124C, strain tub3, stronger effect = lower value 0.995 | S. cerevisiae deletion strains, locus YMR058W, strain fet3, stronger effect = lower value 1.01 | S. cerevisiae deletion strains, locus YMR078C, strain ctf18, stronger effect = lower value 0.985 | S. cerevisiae deletion strains, locus YMR125W, strain sto1, stronger effect = lower value 1.02 | S. cerevisiae deletion strains, locus YMR129W, stronger effect = lower value 1.02 | S. cerevisiae deletion strains, locus YMR205C, strain PFK2, stronger effect = lower value 1.03 | S. cerevisiae deletion strains, locus YMR223W, strain ubp8, stronger effect = lower value 0.98 | S. cerevisiae deletion strains, locus YMR231W, strain pep5, stronger effect = lower value 1.03 | S. cerevisiae deletion strains, locus YMR263W, strain SAP30, stronger effect = lower value 0.978 | S. cerevisiae deletion strains, locus YMR307W, strain GAS1, stronger effect = lower value 1.03 | S. cerevisiae deletion strains, locus YNL067W, strain RPL9B, stronger effect = lower value 0.967 | S. cerevisiae deletion strains, locus YNL071W, strain lat1, stronger effect = lower value 1.02 | S. cerevisiae deletion strains, locus YNL128W, strain TEP1, stronger effect = lower value 0.988 | S. cerevisiae deletion strains, locus YNL153C, strain GIM3, stronger effect = lower value 0.953 | S. cerevisiae deletion strains, locus YNL183C, strain NPR1, stronger effect = lower value 0.948 | S. cerevisiae deletion strains, locus YNL209W, strain ssb2, stronger effect = lower value 1.02 | S. cerevisiae deletion strains, locus YNL233W, strain BNI4, stronger effect = lower value 0.969 | S. cerevisiae deletion strains, locus YNL248C, strain rpa49, stronger effect = lower value 1.02 | S. cerevisiae deletion strains, locus YNL250W, strain rad50, stronger effect = lower value 0.985 | S. cerevisiae deletion strains, locus YNL271C, strain bni1, stronger effect = lower value 0.992 | S. cerevisiae deletion strains, locus YNL298W, strain CLA4, stronger effect = lower value 0.991 | S. cerevisiae deletion strains, locus YNL307C, strain MCK1, stronger effect = lower value 0.974 | S. cerevisiae deletion strains, locus YNL322C, strain KRE1 (second series), stronger effect = lower value 1.04 | S. cerevisiae deletion strains, locus YNL322C, strain KRE1, stronger effect = lower value 0.998 | S. cerevisiae deletion strains, locus YNR049C, strain mso1, stronger effect = lower value 1.04 | S. cerevisiae deletion strains, locus YNR052C, strain pop2, stronger effect = lower value 0.974 | S. cerevisiae deletion strains, locus YOL006C, strain TOP1, stronger effect = lower value 0.922 | S. cerevisiae deletion strains, locus YOL012C, strain htz1 0.837 | S. cerevisiae deletion strains, locus YOL147C, strain pex11, stronger effect = lower value 0.996 | S. cerevisiae deletion strains, locus YOR001W, strain rrp6, stronger effect = lower value 1.01 | S. cerevisiae deletion strains, locus YOR061W, strain CKA2, stronger effect = lower value 0.996 | S. cerevisiae deletion strains, locus YOR069W, strain VPS5, stronger effect = lower value 0.984 | S. cerevisiae deletion strains, locus YOR070C, strain gyp1, stronger effect = lower value 1.02 | S. cerevisiae deletion strains, locus YOR080W, strain dia2, stronger effect = lower value 1.02 | S. cerevisiae deletion strains, locus YOR083W, strain WHI5, stronger effect = lower value 0.987 | S. cerevisiae deletion strains, locus YOR106W, strain vam3, stronger effect = lower value 1.05 | S. cerevisiae deletion strains, locus YOR136W, strain idh2, stronger effect = lower value 0.987 | S. cerevisiae deletion strains, locus YOR144C, strain elg1, stronger effect = lower value 0.993 | S. cerevisiae deletion strains, locus YOR184W, strain ser1, stronger effect = lower value 1.02 | S. cerevisiae deletion strains, locus YOR231W, strain MKK1, stronger effect = lower value 0.997 | S. cerevisiae deletion strains, locus YOR265W, strain rbl2, stronger effect = lower value 1.03 | S. cerevisiae deletion strains, locus YOR270C, strain vph1, stronger effect = lower value 1.08 | S. cerevisiae deletion strains, locus YOR290C, strain snf2, stronger effect = lower value 1.02 | S. cerevisiae deletion strains, locus YOR316C, strain cot1, stronger effect = lower value 0.992 | S. cerevisiae deletion strains, locus YPL051W, strain arl3, stronger effect = lower value 0.996 | S. cerevisiae deletion strains, locus YPL055C, strain LGE1, stronger effect = lower value 0.992 | S. cerevisiae deletion strains, locus YPL078C, strain atp4, stronger effect = lower value 1.01 | S. cerevisiae deletion strains, locus YPL106C, strain sse1, stronger effect = lower value 1.03 | S. cerevisiae deletion strains, locus YPL240C, strain hsp82, stronger effect = lower value 0.997 | S. cerevisiae deletion strains, locus YPL241C, strain CIN2, stronger effect = lower value 0.999 | S. cerevisiae deletion strains, locus YPL256C, strain CLN2, stronger effect = lower value 0.99 | S. cerevisiae deletion strains, locus YPR119W, strain clb2, stronger effect = lower value 0.997 | S. cerevisiae deletion strains, locus YPR141C, strain kar3, stronger effect = lower value 0.983 | S. cerevisiae deletion strains, locus YPR163C, strain tif3, stronger effect = lower value 0.966 | S. cerevisiae deletion strains, locus YPR167C, strain met16, stronger effect = lower value 0.99 | S. cerevisiae deletion strains, strain wtn01, stronger effect = lower value 0.968 | S. cerevisiae strains, strain wild type, stronger effect = lower value 0.992
